# The full ranking holds about 16,000 sequences; the median of “rpm ratio (pull-down/input)” is about 0.94, and the highest 2% start at about 1.7. Many of the other results were omitted from the sample, so the highest values are more common in it than they were.
# Molecular target: T1, MBP-FoxP1dN (Mus musculus, UniProt P58462 326-579)
# T1 sequence: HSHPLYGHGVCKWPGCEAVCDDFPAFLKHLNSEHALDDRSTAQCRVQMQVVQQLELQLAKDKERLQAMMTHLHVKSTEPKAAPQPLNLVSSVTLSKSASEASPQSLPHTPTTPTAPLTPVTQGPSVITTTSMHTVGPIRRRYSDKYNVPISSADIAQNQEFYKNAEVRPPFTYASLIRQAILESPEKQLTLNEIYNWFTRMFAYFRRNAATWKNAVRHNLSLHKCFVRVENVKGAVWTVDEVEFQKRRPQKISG
# Test: PD-seq (MBP pull-down with sequencing); 20 mM Tris-HCl pH 7.5, 100 mM NaCl, 1.5 mM MgCl2, 0.4 uM protein, 0.1 uM dsDNA library, 30 min, room temperature, amylose pull-down; high values mean tight binding
# Details: protein: recombinant; tags: His6-MBP; chain copies: 2; dsDNA, one strand shown
# In short: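 Amylose resin was used to capture complexes formed during 30 min at room temperature in Tris pH 7.5 buffer with NaCl and MgCl2 between 0.4 µM His6-MBP-tagged mouse FoxP3 or FoxP1 fragment lacking the N-terminus, expressed in E. coli, and 0.1 µM Klenow-filled double-stranded degenerate DNA library. After three washes, the DNA was released with proteinase K, barcoded by PCR and sequenced on Illumina. Binding is pooled-replicate reads-per-million enrichment, pull-down over input.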
row,Sequence,binding signal
1,GATGATTGTTCTCCCAGCTGATGAATTTGGGGTGTCGAGTAAACAAATTTTCCTAATCTTTCTGTTCAAGCGCCATCTAC,0.832 RPM ratio (pull-down/input)
2,GATGATTGTTCTCCCAGCTGATGAATTGTGCCTGTCGAGTAAACAAATTTTCCTAATCTTTCTGTTCAAGCGCCATCTAC,0.964 RPM ratio (pull-down/input)
3,GATGATTGTTCTCCCAGCTGATGAATTTACCCTCTCGAGTAAACAAATTTTCCTAATCTTTCTGTTCAAGCGCCATCTAC,1.06 RPM ratio (pull-down/input)
4,GATGATTGTTCTCCCAGCTGATGAATTTTGCTTATCGAGTAAACAAATTTTCCTAATCTTTCTGTTCAAGCGCCATCTAC,2.09 RPM ratio (pull-down/input)
5,GATGATTGTTCTCCCAGCTGATGAATTTATGTTGTCGAGTAAACAAATTTTCCTAATCTTTCTGTTCAAGCGCCATCTAC,2.86 RPM ratio (pull-down/input)
6,GATGATTGTTCTCCCAGCTGATGAATTTTGTCTGTCGAGTAAACAAATTTTCCTAATCTTTCTGTTCAAGCGCCATCTAC,1.02 RPM ratio (pull-down/input)
7,GATGATTGTTCTCCCAGCTGATGAATTCCGACCATCGAGTAAACAAATTTTCCTAATCTTTCTGTTCAAGCGCCATCTAC,0.869 RPM ratio (pull-down/input)
8,GATGATTGTTCTCCCAGCTGATGAATTGGTGTTATCGAGTAAACAAATTTTCCTAATCTTTCTGTTCAAGCGCCATCTAC,1.9 RPM ratio (pull-down/input)
9,GATGATTGTTCTCCCAGCTGATGAATTATGGCGATCGAGTAAACAAATTTTCCTAATCTTTCTGTTCAAGCGCCATCTAC,0.99 RPM ratio (pull-down/input)
10,GATGATTGTTCTCCCAGCTGATGAATTAAATGTTTCGAGTAAACAAATTTTCCTAATCTTTCTGTTCAAGCGCCATCTAC,1.3 RPM ratio (pull-down/input)
11,GATGATTGTTCTCCCAGCTGATGAATTCCAACTTTCGAGTAAACAAATTTTCCTAATCTTTCTGTTCAAGCGCCATCTAC,0.884 RPM ratio (pull-down/input)
12,GATGATTGTTCTCCCAGCTGATGAATTGAGGCTGTCGAGTAAACAAATTTTCCTAATCTTTCTGTTCAAGCGCCATCTAC,0.891 RPM ratio (pull-down/input)
13,GATGATTGTTCTCCCAGCTGATGAATTATATTTATCGAGTAAACAAATTTTCCTAATCTTTCTGTTCAAGCGCCATCTAC,2.43 RPM ratio (pull-down/input)
14,GATGATTGTTCTCCCAGCTGATGAATTTCAAAGTTCGAGTAAACAAATTTTCCTAATCTTTCTGTTCAAGCGCCATCTAC,0.792 RPM ratio (pull-down/input)
15,GATGATTGTTCTCCCAGCTGATGAATTTTTAGTATCGAGTAAACAAATTTTCCTAATCTTTCTGTTCAAGCGCCATCTAC,1.02 RPM ratio (pull-down/input)
16,GATGATTGTTCTCCCAGCTGATGAATTTTTTCTGTCGAGTAAACAAATTTTCCTAATCTTTCTGTTCAAGCGCCATCTAC,0.986 RPM ratio (pull-down/input)
17,GATGATTGTTCTCCCAGCTGATGAATTCCGAGAGTCGAGTAAACAAATTTTCCTAATCTTTCTGTTCAAGCGCCATCTAC,0.749 RPM ratio (pull-down/input)
18,GATGATTGTTCTCCCAGCTGATGAATTTACTATTTCGAGTAAACAAATTTTCCTAATCTTTCTGTTCAAGCGCCATCTAC,1.55 RPM ratio (pull-down/input)
19,GATGATTGTTCTCCCAGCTGATGAATTACCGTGCTCGAGTAAACAAATTTTCCTAATCTTTCTGTTCAAGCGCCATCTAC,0.964 RPM ratio (pull-down/input)
20,GATGATTGTTCTCCCAGCTGATGAATTCCGCCTATCGAGTAAACAAATTTTCCTAATCTTTCTGTTCAAGCGCCATCTAC,0.791 RPM ratio (pull-down/input)
21,GATGATTGTTCTCCCAGCTGATGAATTATGTAATTCGAGTAAACAAATTTTCCTAATCTTTCTGTTCAAGCGCCATCTAC,1.31 RPM ratio (pull-down/input)
22,GATGATTGTTCTCCCAGCTGATGAATTGGACAAATCGAGTAAACAAATTTTCCTAATCTTTCTGTTCAAGCGCCATCTAC,1.05 RPM ratio (pull-down/input)

row,Sequence,binding signal
1,GATGATTGTTCTCCCAGCTGATGAATTCGTCCTATCGAGTAAACAAATTTTCCTAATCTTTCTGTTCAAGCGCCATCTAC,0.835 RPM ratio (pull-down/input)
2,GATGATTGTTCTCCCAGCTGATGAATTCTGTTAGTCGAGTAAACAAATTTTCCTAATCTTTCTGTTCAAGCGCCATCTAC,1.29 RPM ratio (pull-down/input)
3,GATGATTGTTCTCCCAGCTGATGAATTAAAACATTCGAGTAAACAAATTTTCCTAATCTTTCTGTTCAAGCGCCATCTAC,1.4 RPM ratio (pull-down/input)
4,GATGATTGTTCTCCCAGCTGATGAATTCAGTCGTTCGAGTAAACAAATTTTCCTAATCTTTCTGTTCAAGCGCCATCTAC,0.873 RPM ratio (pull-down/input)
5,GATGATTGTTCTCCCAGCTGATGAATTATGTCTGTCGAGTAAACAAATTTTCCTAATCTTTCTGTTCAAGCGCCATCTAC,0.913 RPM ratio (pull-down/input)
6,GATGATTGTTCTCCCAGCTGATGAATTAATTCCTTCGAGTAAACAAATTTTCCTAATCTTTCTGTTCAAGCGCCATCTAC,0.955 RPM ratio (pull-down/input)
7,GATGATTGTTCTCCCAGCTGATGAATTTTTGTACTCGAGTAAACAAATTTTCCTAATCTTTCTGTTCAAGCGCCATCTAC,1.14 RPM ratio (pull-down/input)
8,GATGATTGTTCTCCCAGCTGATGAATTATTGTATTCGAGTAAACAAATTTTCCTAATCTTTCTGTTCAAGCGCCATCTAC,1.99 RPM ratio (pull-down/input)
9,GATGATTGTTCTCCCAGCTGATGAATTGTTGCTGTCGAGTAAACAAATTTTCCTAATCTTTCTGTTCAAGCGCCATCTAC,2 RPM ratio (pull-down/input)
10,GATGATTGTTCTCCCAGCTGATGAATTTGAATTATCGAGTAAACAAATTTTCCTAATCTTTCTGTTCAAGCGCCATCTAC,0.969 RPM ratio (pull-down/input)
11,GATGATTGTTCTCCCAGCTGATGAATTGCCGTGCTCGAGTAAACAAATTTTCCTAATCTTTCTGTTCAAGCGCCATCTAC,0.904 RPM ratio (pull-down/input)
12,GATGATTGTTCTCCCAGCTGATGAATTGTTCTTATCGAGTAAACAAATTTTCCTAATCTTTCTGTTCAAGCGCCATCTAC,1.41 RPM ratio (pull-down/input)
13,GATGATTGTTCTCCCAGCTGATGAATTAAATTAATCGAGTAAACAAATTTTCCTAATCTTTCTGTTCAAGCGCCATCTAC,1.01 RPM ratio (pull-down/input)
14,GATGATTGTTCTCCCAGCTGATGAATTATTCTGATCGAGTAAACAAATTTTCCTAATCTTTCTGTTCAAGCGCCATCTAC,0.97 RPM ratio (pull-down/input)
15,GATGATTGTTCTCCCAGCTGATGAATTCTTTTCATCGAGTAAACAAATTTTCCTAATCTTTCTGTTCAAGCGCCATCTAC,1.07 RPM ratio (pull-down/input)
16,GATGATTGTTCTCCCAGCTGATGAATTTGCATCTTCGAGTAAACAAATTTTCCTAATCTTTCTGTTCAAGCGCCATCTAC,1.89 RPM ratio (pull-down/input)
17,GATGATTGTTCTCCCAGCTGATGAATTTGTTTGTTCGAGTAAACAAATTTTCCTAATCTTTCTGTTCAAGCGCCATCTAC,2.73 RPM ratio (pull-down/input)
18,GATGATTGTTCTCCCAGCTGATGAATTTTTATTCTCGAGTAAACAAATTTTCCTAATCTTTCTGTTCAAGCGCCATCTAC,1.06 RPM ratio (pull-down/input)
19,GATGATTGTTCTCCCAGCTGATGAATTTATTACCTCGAGTAAACAAATTTTCCTAATCTTTCTGTTCAAGCGCCATCTAC,1.2 RPM ratio (pull-down/input)
20,GATGATTGTTCTCCCAGCTGATGAATTTTTAATCTCGAGTAAACAAATTTTCCTAATCTTTCTGTTCAAGCGCCATCTAC,0.864 RPM ratio (pull-down/input)
21,GATGATTGTTCTCCCAGCTGATGAATTGTTGACTTCGAGTAAACAAATTTTCCTAATCTTTCTGTTCAAGCGCCATCTAC,2.11 RPM ratio (pull-down/input)
22,GATGATTGTTCTCCCAGCTGATGAATTATTTATCTCGAGTAAACAAATTTTCCTAATCTTTCTGTTCAAGCGCCATCTAC,1.76 RPM ratio (pull-down/input)

row,Sequence,binding signal
1,GATGATTGTTCTCCCAGCTGATGAATTGTTTCTCTCGAGTAAACAAATTTTCCTAATCTTTCTGTTCAAGCGCCATCTAC,1.33 RPM ratio (pull-down/input)
2,GATGATTGTTCTCCCAGCTGATGAATTGTTGTTCTCGAGTAAACAAATTTTCCTAATCTTTCTGTTCAAGCGCCATCTAC,2.58 RPM ratio (pull-down/input)
3,GATGATTGTTCTCCCAGCTGATGAATTTATTTGTTCGAGTAAACAAATTTTCCTAATCTTTCTGTTCAAGCGCCATCTAC,2.15 RPM ratio (pull-down/input)
4,GATGATTGTTCTCCCAGCTGATGAATTATGGTTTTCGAGTAAACAAATTTTCCTAATCTTTCTGTTCAAGCGCCATCTAC,1.24 RPM ratio (pull-down/input)
5,GATGATTGTTCTCCCAGCTGATGAATTCTCCCAATCGAGTAAACAAATTTTCCTAATCTTTCTGTTCAAGCGCCATCTAC,0.958 RPM ratio (pull-down/input)
6,GATGATTGTTCTCCCAGCTGATGAATTCAAGATCTCGAGTAAACAAATTTTCCTAATCTTTCTGTTCAAGCGCCATCTAC,0.814 RPM ratio (pull-down/input)
7,GATGATTGTTCTCCCAGCTGATGAATTAAACTCCTCGAGTAAACAAATTTTCCTAATCTTTCTGTTCAAGCGCCATCTAC,0.846 RPM ratio (pull-down/input)
8,GATGATTGTTCTCCCAGCTGATGAATTTCTGTAATCGAGTAAACAAATTTTCCTAATCTTTCTGTTCAAGCGCCATCTAC,1.49 RPM ratio (pull-down/input)
9,GATGATTGTTCTCCCAGCTGATGAATTTCCGAGATCGAGTAAACAAATTTTCCTAATCTTTCTGTTCAAGCGCCATCTAC,0.797 RPM ratio (pull-down/input)
10,GATGATTGTTCTCCCAGCTGATGAATTTCTATTGTCGAGTAAACAAATTTTCCTAATCTTTCTGTTCAAGCGCCATCTAC,1.91 RPM ratio (pull-down/input)
11,GATGATTGTTCTCCCAGCTGATGAATTGTGTTGGTCGAGTAAACAAATTTTCCTAATCTTTCTGTTCAAGCGCCATCTAC,1.92 RPM ratio (pull-down/input)
12,GATGATTGTTCTCCCAGCTGATGAATTGATCTATTCGAGTAAACAAATTTTCCTAATCTTTCTGTTCAAGCGCCATCTAC,1.15 RPM ratio (pull-down/input)
13,GATGATTGTTCTCCCAGCTGATGAATTTATTGTGTCGAGTAAACAAATTTTCCTAATCTTTCTGTTCAAGCGCCATCTAC,1.88 RPM ratio (pull-down/input)
14,GATGATTGTTCTCCCAGCTGATGAATTTGTCAAATCGAGTAAACAAATTTTCCTAATCTTTCTGTTCAAGCGCCATCTAC,1.17 RPM ratio (pull-down/input)
15,GATGATTGTTCTCCCAGCTGATGAATTGCTCGAGTCGAGTAAACAAATTTTCCTAATCTTTCTGTTCAAGCGCCATCTAC,0.899 RPM ratio (pull-down/input)
16,GATGATTGTTCTCCCAGCTGATGAATTTCAAATATCGAGTAAACAAATTTTCCTAATCTTTCTGTTCAAGCGCCATCTAC,0.914 RPM ratio (pull-down/input)
17,GATGATTGTTCTCCCAGCTGATGAATTCTTTATGTCGAGTAAACAAATTTTCCTAATCTTTCTGTTCAAGCGCCATCTAC,1.04 RPM ratio (pull-down/input)
18,GATGATTGTTCTCCCAGCTGATGAATTATATCAATCGAGTAAACAAATTTTCCTAATCTTTCTGTTCAAGCGCCATCTAC,1.16 RPM ratio (pull-down/input)
19,GATGATTGTTCTCCCAGCTGATGAATTGTATATCTCGAGTAAACAAATTTTCCTAATCTTTCTGTTCAAGCGCCATCTAC,1.36 RPM ratio (pull-down/input)
20,GATGATTGTTCTCCCAGCTGATGAATTCAGCACTTCGAGTAAACAAATTTTCCTAATCTTTCTGTTCAAGCGCCATCTAC,0.847 RPM ratio (pull-down/input)
